Sampled rows, rich in hits. Any-hit rate of the full collection: about 1.8%.
Mito fusion yeast: blocks mitochondrial division or promotes mitochondrial fusion. 320,000 tested, 0.23% active. Potency, µM (doses to about 46.1 µM), for inactives: at the highest dose growth rescue (activation), hits mostly activators. S. cerevisiae fusion-defective mutant growth rescue, CellTiterGlo 48 h; further: potency means the concentration at half of the fitted maximal effect; % of control where 0% means no effect; nearly all actives have a fitted effect of over 45% in size
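Yeast fusion mutant, YPEG (non-fermentable carbon), compound, 48 h at 37C non-permissive; CellTiterGlo added, 10 min RT, luminescence read. Rescued growth = division inhibition.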
AT treatment: potential ataxia-telangiectasia treatment; F2112 A-T fibroblasts, KAP-1 phosphorylation AlphaLISA; neocarzinostatin DNA damage 30 min before lysis; Potency, µM (highest dose often 57.5 µM), inactives show at the top dose activation, usual class: activators; 320,000 tested, 0.19% active; further: potency means the concentration at half of the fitted maximal effect; % of control where 0% means no effect; nearly all actives have a fitted effect of over 45% in size
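ATM-like activity read as KAP-1 phosphorylation via AlphaLISA donor/acceptor antibody pairs after lysis and 6 hr at 25C. Cells were ATM-null patient fibroblasts (F2112, hTERT), dosed 60 min, then exposed to the DSB inducer NCS for 30 min.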
ClpP mod: qHTS Assay for Activators of ClpP; ATP-dependent Clp protease proteolytic subunit (Bacillus subtilis (strain 168)), P80244; purified B. subtilis ClpP, FRET peptide cleavage, 20 min; Potency, µM (doses to about 57.5 µM), inactives show at the top dose activity change, negative = active; 340,000 tested, 1.9% active; active means well fitted falling curve with a large enough effect; inconclusive means small, poorly fitted or top-dose-only effect; inactive means no such curve, though single readings can be large or run the other way; further: potency means the concentration at half of the fitted maximal effect; the source files actives as falling curves though it sought activators and does not explain the sign; nearly all actives have a fitted effect of over 65% in size
Target sequence (P80244 whole entry, looked up): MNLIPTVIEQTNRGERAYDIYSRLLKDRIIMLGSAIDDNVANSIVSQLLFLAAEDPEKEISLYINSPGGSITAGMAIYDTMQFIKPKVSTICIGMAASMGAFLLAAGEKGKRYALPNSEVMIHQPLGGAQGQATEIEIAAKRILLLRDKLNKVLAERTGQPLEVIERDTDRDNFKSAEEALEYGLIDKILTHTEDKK
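ClpP 10 microg/mL final, pH 8 Tris/KCl buffer with BSA, glycerol, Tween-20; compound pinned in; FRET-FV substrate; RT 20 min; Ex320/Em430; ΔFRET vs ADEP 5.8 microM, DMSO, no enzyme.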
MBNL1 CUG block: blocks human MBNL1 binding to CUG repeat RNA; Q9NR56; TR-FRET MBNL1-His/biotin-(CUG)12 binding, 665/545 ratio; Potency, µM (series often up to 57.5 µM), without a hit: at the highest dose activity change, negative = inhibition, actives largely listed as inhibitors; 280,000 tested, 0.036% active; AID 2675; active means well fitted inhibition curve with a large enough effect in the signal ratio, with a control signal flat, not every such curve was filed as active; inconclusive means small, poorly fitted or top-dose-only effect, or effect the other way, or a change in a side signal; inactive means no such curve, though single readings can be large or run the other way; the % refers to the signal ratio; further: potency means the concentration at half of the fitted maximal effect; on the % scale 0 is the no-effect control and ±100 the full control effect
Target sequence (Q9NR56 whole entry, looked up): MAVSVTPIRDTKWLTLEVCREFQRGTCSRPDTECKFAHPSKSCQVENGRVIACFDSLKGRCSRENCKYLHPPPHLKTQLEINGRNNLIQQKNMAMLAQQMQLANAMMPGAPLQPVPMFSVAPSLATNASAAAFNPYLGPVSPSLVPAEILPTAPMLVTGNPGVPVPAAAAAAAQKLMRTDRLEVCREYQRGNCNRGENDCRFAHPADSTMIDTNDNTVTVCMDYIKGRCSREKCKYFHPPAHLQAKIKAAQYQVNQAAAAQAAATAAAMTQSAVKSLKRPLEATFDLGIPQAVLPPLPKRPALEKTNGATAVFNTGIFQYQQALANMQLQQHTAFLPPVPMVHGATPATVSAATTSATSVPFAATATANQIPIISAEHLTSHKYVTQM
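Compound titration spanned 92 nM–58 uM against the MBNL1-His/biotin-(CUG)12 complex. After 60 min at room temperature with 5 nM streptavidin-XL665 and 0.055 ng/ul terbium anti-His, ratiometric 665/545 nm emission (Ex 340 nm) normalized to controls.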
TCR activator: activates T cell receptor signaling. AID 504894. primary human leukocytes, anti-CD3, IL-2 HTRF, 48 h. 330,000 tested, under 10 active. Potency, µM (series often up to 9.22 µM), without a hit: top-dose activation of IL-2 secretion, most hits filed as activators; further: % of control where 0% means no effect
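TCR engagement came from a-CD3 beads alone, with compounds added to primary human leukocytes for 48 hr. Secreted IL-2 bridged europium cryptate- and d2-labelled anti-IL-2 antibodies, giving FRET emission at 665nm after 320nm excitation.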
Glioma ERSR ind: ER stress response induction in glioma | Potency, µM, for inactives: at the top dose activation, actives largely listed as activators | U87-MG GRP78 promoter luciferase reporter, 16 h | 420,000 tested, 0.02% active; further: potency means the concentration at half of the fitted maximal effect; series mostly up to about 76 µM; % of control where 0% means no effect; nearly all actives have a fitted effect of over 35% in size
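Stably transfected U87-MG glioma cells carrying a GRP78-based luciferase sensor; 16 h compound incubation. Luminescence end-point read 10 min after Bright-Glo addition at room temperature.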
ClpP validation: Bacillus subtilis ClpP inhibition, validated hit. Potency, µM (titrated, usually from 57.5 µM), for inactives: top-dose activity change, negative = inhibition, actives largely listed as inhibitors. 470 tested, 40% active. shares compounds with ClpP mod. purified B. subtilis ClpP, FRET-FV substrate cleavage, 20 min; further: potency means the concentration at half of the fitted maximal effect; on the % scale 0 is the no-effect control and ±100 the full control effect; nearly all actives have a fitted effect of over 70% in size
An asterisk follows results filed as active; ? = inconclusive; . = not tested or not shown; [ ] = dose if it differs, or a comment. Unless noted, the call rests on the fitted dose curve; in most records, active means well fitted curve in the direction sought with a large enough effect; inconclusive means small, poorly fitted or top-dose-only effect, or another doubt; inactive means no such curve, though single readings can be large; an effect the other way counts as inactive or inconclusive.

SMILES	Mito fusion yeast	AT treatment	ClpP mod	MBNL1 CUG block	TCR activator	Glioma ERSR ind	ClpP validation
CCCOc1ccc(C(=O)Nc2ccc3oc(-c4ccc(N(C)C)cc4)nc3c2)cc1	.	.	1.26µM*	.	.	-1.7%	0.6%
Cc1ccc2oc(-c3ccc(NC(=O)CC(C)C)cc3)nc2c1	-1.1%	5.4%	8.91µM*	-4.4%	-3.5%	2.2%	?
CCCC1CCC(c2ccc(C(N)=O)cc2)CC1 (stereo unspecified)	3.8%	7.6%	74.2%	1.1%	-5.4%	-18.5%	0.3%
CCOc1cc(C(=O)Nc2ccc(-c3nc4cc(C)ccc4o3)cc2)cc(OCC)c1OCC	.	.	3.16µM*	.	.	-1.7%	30.6µM*
CCc1nc(Nc2ccncc2)c2oc3ccccc3c2n1	-2.2%	11.2%	8.91µM*	-0.2%	-1.8%	-5.4%	?
CCOc1ccc(NC(=O)c2cc3c(-c4ccccc4F)nn(C)c3s2)cc1	.	.	187.7%	.	.	-2.1%	?
Cc1cc(NCCO)c2ccccc2n1	-0.7%	-3.8%	2.6%	-7.6%	1.3%	-3.1%	.
CCOc1ccc2oc(C(=O)O)c(C)c2c1	-1.8%	5.1%	.	.	-2.4%	1.7%	.
CC[C@@]1([C@@H]2O[C@@H]([C@H]3O[C@@](O)(CO)[C@H](C)C[C@@H]3C)C[C@@H]2C)CC[C@@H]([C@]2(C)CCC3(C[C@H](O)[C@@H](C)[C@@H]([C@@H](C)[C@@H](OC)[C@H](C)C(=O)O)O3)O2)O1 (stereo partly specified)	.	.	.	.	.	-6.2%	.
O=C(NC1CCCCC1)N(Cc1cc2cc3c(cc2[nH]c1=O)OCCO3)CC1CCCO1 (stereo unspecified)	1.6%	-6.2%	10µM*	-3.5%	4.2%	-3.8%	?
Cc1cc2n(n1)C(c1cn(-c3ccccc3)nc1C)Nc1c(C)cccc1-2 (stereo unspecified)	6.3%	2.0%	8.91µM*	13.0%	-10.6%[46.1 µM]	-2.9%	27.3µM*
O=c1oc2ccccc2cc1-c1nc(-c2cccc(Cl)c2)cs1	.	.	4.47µM*	.	.	-1.3%	?
Cc1cccc(-c2noc(-c3cccnc3NCc3ccc(Cl)cc3)n2)c1	.	.	-18.7%	.	.	5.9%	.
Cc1ccc2oc(-c3ccc(NC(=O)c4ccc5c(c4)OCO5)cc3)nc2c1	0.9%	-2.2%	3.16µM*	5.2%	-0.3%[46.1 µM]	2.1%	12.2µM*
COc1ccc(Cn2ccc3nc(C)c(C(=O)NCc4ccc(SC)cc4)cc3c2=O)cc1	.	.	183.7%	.	.	-2.9%	24.3µM*
CCNc1ncc2nc(-c3cc(F)cc(F)c3)c(=O)n(C3CC3)c2n1	.	.	.	.	.	4.2%	.
CCCC[C@@H]1CCCO[C@@](C(=O)NCCOC)(C(F)(F)F)C1	.	.	.	.	.	-2.5%	.
CCOc1ccccc1-c1nc2c([nH]1)c(=O)n(C)c(=O)n2C	1.9%	3.0%	3.55µM*	2.3%	3.6%	-0.4%	21.7µM*
COc1cccc(NC(=O)c2cc([N+](=O)[O-])ccc2NCc2cccnc2)c1	-0.2%	-0.8%	42.1%	?	1.5%[46.1 µM]	-0.9%	0.4%
COc1ncccc1C(=O)N1CCOc2ccc(C(O)C(c3ccccc3)c3ccccc3)cc2C1 (stereo unspecified)	.	.	.	.	.	-4.7%	.
COc1ccc(-c2cc(C(=O)Nc3cccc(C(C)=O)c3)no2)cc1	0.9%	.	0.0%	3.8%	2.9%	-1.1%	.
COc1ccc2c(c1)c1ncn(CCc3ccccc3)c(=O)c1n2C	6.4%	4.5%	4.47µM*	6.7%	1.1%	2.0%	12.2µM*
O=C(CN1C(=O)c2ccccc2C1=O)NCC1Cc2cccc(-c3ncccn3)c2O1 (stereo unspecified)	.	.	.	.	.	0.1%	.

Assay outcomes (PubChem)
